The values below come from PubChem BioAssay.

Values without a mark were called inactive. The source made the active and inactive calls. How the calls were made is not given here.

The inhibition is the change of the read-out against control, counted positive when it falls.

The subject of experiment [1] is Botulinum neurotoxin type F light chain protease (Clostridium botulinum). Description: Clostridium botulinum type F light chain protease inhibitors, microsphere substrate cleavage, validation (AID 588459). The settings on record: multiplex microsphere protease substrate cleavage assay, flow cytometry; at 10 µM; active compounds read high. In general terms: In flow cytometry, cells or beads pass a laser one at a time.

The target of experiment [2] is Botulinum neurotoxin type A (Clostridium botulinum) (UniProt P0DPI0). Description: BoNT/A light chain protease inhibitors, biochemical, multiplex microsphere flow cytometry, validation set (AID 588460). The settings on record: at 10 µM, active compounds read high.
The target in experiment [3] is Lethal factor (Bacillus anthracis) (UniProt P15917). The experiment in a line: Bacillus anthracis lethal factor inhibition, microsphere flow cytometry protease assay, validation at 10 µM (AID 588461). The settings on record: multiplex microsphere protease cleavage assay, active compounds read high.
Sequence of Lethal factor (Bacillus anthracis) (P15917 whole entry, looked up): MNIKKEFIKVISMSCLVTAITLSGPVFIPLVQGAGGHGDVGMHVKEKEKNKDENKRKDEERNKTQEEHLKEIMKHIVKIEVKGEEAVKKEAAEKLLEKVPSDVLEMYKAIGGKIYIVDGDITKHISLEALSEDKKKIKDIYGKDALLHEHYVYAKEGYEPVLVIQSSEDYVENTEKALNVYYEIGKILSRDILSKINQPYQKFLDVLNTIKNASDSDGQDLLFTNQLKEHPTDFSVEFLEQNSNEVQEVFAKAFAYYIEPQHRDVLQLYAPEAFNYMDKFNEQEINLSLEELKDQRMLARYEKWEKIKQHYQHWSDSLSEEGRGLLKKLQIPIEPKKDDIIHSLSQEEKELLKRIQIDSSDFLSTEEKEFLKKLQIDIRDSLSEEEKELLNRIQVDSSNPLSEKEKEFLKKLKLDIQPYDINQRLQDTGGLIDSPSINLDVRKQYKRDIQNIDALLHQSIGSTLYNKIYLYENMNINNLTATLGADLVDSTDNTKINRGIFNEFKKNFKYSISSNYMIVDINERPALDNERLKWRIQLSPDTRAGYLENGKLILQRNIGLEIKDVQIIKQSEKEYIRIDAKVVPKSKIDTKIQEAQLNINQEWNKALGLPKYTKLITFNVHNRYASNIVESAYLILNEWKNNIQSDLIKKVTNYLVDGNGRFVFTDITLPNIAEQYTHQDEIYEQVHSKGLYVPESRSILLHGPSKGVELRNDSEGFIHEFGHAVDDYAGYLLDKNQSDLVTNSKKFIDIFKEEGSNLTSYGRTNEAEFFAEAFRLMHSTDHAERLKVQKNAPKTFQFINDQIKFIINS

Sequence of Botulinum neurotoxin type A (Clostridium botulinum) (P0DPI0 whole entry, looked up): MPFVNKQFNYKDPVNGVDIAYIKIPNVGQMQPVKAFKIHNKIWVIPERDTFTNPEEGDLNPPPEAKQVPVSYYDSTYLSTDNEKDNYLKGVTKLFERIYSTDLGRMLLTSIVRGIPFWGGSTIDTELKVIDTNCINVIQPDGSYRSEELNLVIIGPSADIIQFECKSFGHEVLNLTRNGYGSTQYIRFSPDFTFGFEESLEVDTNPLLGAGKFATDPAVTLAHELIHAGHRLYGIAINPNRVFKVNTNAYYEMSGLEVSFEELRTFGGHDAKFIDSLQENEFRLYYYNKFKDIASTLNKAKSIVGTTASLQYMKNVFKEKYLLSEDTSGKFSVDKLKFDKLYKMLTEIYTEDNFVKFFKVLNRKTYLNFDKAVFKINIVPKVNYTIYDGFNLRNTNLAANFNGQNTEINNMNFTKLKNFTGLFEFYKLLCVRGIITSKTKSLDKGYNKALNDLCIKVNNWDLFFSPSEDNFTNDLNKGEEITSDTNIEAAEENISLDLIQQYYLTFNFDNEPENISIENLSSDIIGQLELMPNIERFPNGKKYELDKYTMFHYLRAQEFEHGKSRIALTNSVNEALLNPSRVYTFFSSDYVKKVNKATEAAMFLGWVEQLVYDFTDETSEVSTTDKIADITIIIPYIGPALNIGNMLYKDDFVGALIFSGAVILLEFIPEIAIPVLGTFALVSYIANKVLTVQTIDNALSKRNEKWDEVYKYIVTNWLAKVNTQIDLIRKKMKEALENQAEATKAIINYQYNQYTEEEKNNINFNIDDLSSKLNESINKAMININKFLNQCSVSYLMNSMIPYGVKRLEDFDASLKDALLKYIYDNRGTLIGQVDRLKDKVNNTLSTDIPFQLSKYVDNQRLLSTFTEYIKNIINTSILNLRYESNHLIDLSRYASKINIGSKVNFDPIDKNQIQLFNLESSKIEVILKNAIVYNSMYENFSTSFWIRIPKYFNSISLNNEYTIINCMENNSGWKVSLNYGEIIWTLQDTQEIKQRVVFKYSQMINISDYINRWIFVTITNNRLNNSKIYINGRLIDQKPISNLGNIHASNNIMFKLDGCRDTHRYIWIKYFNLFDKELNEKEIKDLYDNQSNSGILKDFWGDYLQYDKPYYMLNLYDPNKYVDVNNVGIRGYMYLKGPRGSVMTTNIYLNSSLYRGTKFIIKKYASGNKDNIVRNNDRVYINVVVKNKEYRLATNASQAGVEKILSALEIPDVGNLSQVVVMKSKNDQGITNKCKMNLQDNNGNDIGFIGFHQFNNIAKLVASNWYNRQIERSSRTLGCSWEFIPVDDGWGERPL

Regarding `COc1ccc(NC(=O)C2C(=O)N(CCO)C3(C)CC2c2ccccc2O3)cc1` (stereo not given), the inhibition in experiment [1] was 0.1%; in experiment [2], 1.3%; in experiment [3], -1.3%.
As to `CN(C)CCC(c1ccc(Br)cc1)c1ccccn1` (stereo not given), the inhibition was 1.3% in experiment [1], -0.7% in experiment [2] and -8.1% in experiment [3].
For the compound `Cc1ccc(NCCC(=O)c2ccccc2)cc1Cl`, the inhibition in experiment [1] is 4.1%; in experiment [2], 0.4%; in experiment [3], -2.5%.
On to `COc1ccc(CCN2CNc3c(c(=O)n(C)c(=O)n3C)C2)cc1OC`, for which the inhibition is 22.1% in experiment [1], 8% in experiment [2] and 4.8% in experiment [3].
Take `CC(C)C(CCN1C(=O)CCC1=O)C1CCOC(C)(C)C1` (stereo not given): the values for the inhibition in experiment [1], in experiment [2] and in experiment [3] were 3%, 0.5% and 0.7%, respectively.
On to `COc1cc2[nH]c3c(=O)n(CCN4CCOCC4)cnc3c2cc1OC`, for which the inhibition in experiment [1] was 0.3%; in experiment [2], 0.1%; in experiment [3], 1%.
Consider `O=C(NCCC(c1ccccc1)c1ccco1)c1cccs1` (stereo not given), for which the inhibition is 3.1% in experiment [1], -2.7% in experiment [2] and 3% in experiment [3].
With `O=C(Cc1ccccc1[N+](=O)[O-])NCCCN1CCOCC1`, the inhibition in experiment [1] is -1.6%; in experiment [2] it was -0.1%; in experiment [3], 6.7%.
Turning to `CN(C)CCOC(=O)C(c1ccccc1)C1(O)CCCC1` (stereo not given), the inhibition is 2.3% in experiment [1], -0.3% in experiment [2] and -6% in experiment [3].
For the compound `OC(C#CCN1CCCC1)(c1ccccc1)c1cccnc1` (stereo not given), the figures for the inhibition in experiment [1], in experiment [2] and in experiment [3] were -1%, -1% and -1.1%, respectively.
`O=C1NCC2=C1C(c1ccccc1)Nc1ccccc1N2` (stereo not given): the inhibition in experiment [1] was 2.4%; in experiment [2] it was 0.1%; in experiment [3], -4.9%.
For `Cc1cc(OC(=O)CNC(=O)OC(C)(C)C)c2c(C)cc(=O)oc2c1`, the inhibition in experiment [1] is -0.2%; in experiment [2], -0.7%; in experiment [3], 5.4%.
Regarding `CC[N+]1(C)CC2CCC(C)(C1)C2(C)C` (stereo not given), the inhibition was 1.1% in experiment [1], -0.5% in experiment [2] and 11.8% in experiment [3].
`O=C(NC1CCCCC1)N1CCc2[nH]c3ccccc3c2C1`: the values for the inhibition in experiment [1], in experiment [2] and in experiment [3] were 36.5% (active), 3.5% and 5%, respectively.
In the case of `NS(=O)(=O)c1ccc(CCNC(=O)C2CCCN2C(=O)OCc2ccccc2)cc1` (stereo not given), the inhibition in experiment [1] was 3.9%; in experiment [2], -0.7%; in experiment [3] it was 1.2%.
For `CC1=C(C)C(=O)C(CCCCC#CCCCC#CCO)=C(C)C1=O`, the inhibition in experiment [1] was -2.1%; in experiment [2] it was 0.4%; in experiment [3], -2.3%.
Turning to `O=C1C2CC=C(Cl)CC2C(=O)N1CCc1c[nH]c2ccccc12` (stereo not given), the inhibition in experiment [1] was 0.7%; in experiment [2] it was 0.1%; in experiment [3] it was 0.1%.
With `NS(=O)(=O)c1cc2c(cc1Cl)NC(CSCc1ccccc1)=NS2(=O)=O`, the inhibition was -4.8% in experiment [1], 0% in experiment [2] and -2.3% in experiment [3].
For the compound `CC(C)(C)OC(=O)COc1cc(OCC(=O)OC(C)(C)C)c2c(=O)cc(-c3ccccc3)oc2c1`, the inhibition in experiment [1] was 1.4%; in experiment [2], 0.8%; in experiment [3], -7.2%.
On to `CC1(C)CC(=O)c2cn3c(nc2C1)nc1ccccc13`, for which the inhibition in experiment [1] was 1%; in experiment [2], -0.2%; in experiment [3], 0%.
For the compound `OCC(O)CN1CCN(c2ccccc2)CC1` (stereo not given), the inhibition in experiment [1] was 1.1%; in experiment [2] it was 0.8%; in experiment [3], -2.7%.
For `COc1ccc(CN(CCC(c2ccc(F)cc2)C2CCOC(C)(C)C2)C(=O)c2ccco2)cc1` (stereo not given), the inhibition was -2.6% in experiment [1], -0.3% in experiment [2] and 1.6% in experiment [3].
As for `COc1ccc(C(=O)Nc2ccc(OC)c([N+](=O)[O-])c2)cc1Br`, the inhibition in experiment [1] was 1.7%; in experiment [2] it was -0.3%; in experiment [3] it was 8.3%.
The like results for `CC(C)=CCC/C(C)=C/CC/C(C)=C/CC/C(C)=C/CC1=C(C)C(=O)c2ccccc2C1=O` were, in that order, -4.8%, -0.7% and -3%.
The like results for `CS(=O)(=O)c1cccc(C(=O)Oc2ccccc2)c1` were, in that order, -2%, 0.1% and 4.6%.
In the same order, the values of `CC(=O)C1=C(O)C(=O)OC1c1ccc(C)cc1` (stereo not given) are 9.7%, 1.4% and -4.5%.
As for `CC(C)N(Cc1nccn1C)C(=O)CC1C(=O)NCCN1Cc1ccccc1C(F)(F)F` (stereo not given), the inhibition was -1.2% in experiment [1], -0.8% in experiment [2] and 0.4% in experiment [3].
With `CN1CCN(CCCN2c3ccccc3Sc3ccc(C(F)(F)F)cc32)CC1`, the inhibition is 0.3% in experiment [1], -0.5% in experiment [2] and -3.1% in experiment [3].
Take `Cc1ccc(Cl)c(OCCCN(C)Cc2ccccc2)c1`: the inhibition in experiment [1] was 2.8%; in experiment [2] it was 0.1%; in experiment [3], -7.8%.
For `CC(C)CN1CC(C(=O)O)CC1=O` (stereo not given), the inhibition in experiment [1] was 3.8%; in experiment [2], -1.3%; in experiment [3] it was 1.5%.
For the compound `Cn1c(=O)c2c(nc(SCCN3CCCCC3)n2C)n(C)c1=O`, the inhibition in experiment [1] is -1.4%; in experiment [2], 0.2%; in experiment [3], -4.6%.
On to `COc1ccccc1NC(=O)Cn1c(C)cc(=O)c2cccc(OC)c21`, for which the inhibition in experiment [1] is -1.1%; in experiment [2], -0.9%; in experiment [3], -0.2%.
The like results for `Cn1c(=S)n(C)c2ccccc21` were, in that order, 4%, 0.1% and 2.8%.
For `COc1ccccc1C(O)c1nccn1C` (stereo not given), the inhibition in experiment [1] is 1.9%; in experiment [2], -0.7%; in experiment [3], 0.4%.
In the case of `COc1ccc2c(c1OC)C(=O)N1C2SC[C@H]1C(=O)NC1CC(C)(C)NC(C)(C)C1` (stereo not given in full), the inhibition in experiment [1] is 3.2%; in experiment [2], -0.5%; in experiment [3], -2.4%.
In the case of `CCN(Cc1ccncc1)Cc1nc(Cc2ccccc2Cl)no1`, the inhibition in experiment [1] was -4.4%; in experiment [2] it was -0.8%; in experiment [3] it was -2.6%.
The like results for `CCOC(=O)C1(Cc2cccc(Cl)c2)CCCN(C2CCN(C(C)=O)CC2)C1` (stereo not given) were, in that order, 9.1%, 0.7% and -5.1%.
As to `CC(=O)[C@H]1CC[C@H]2[C@@H]3CCC4=CC(=O)CC[C@]4(C)[C@H]3CC[C@]12C`, the inhibition is 2.7% in experiment [1], 1.5% in experiment [2] and 3.1% in experiment [3].
For the compound `COc1ccc(CNCCC(c2ccc(F)cc2)c2ccc(OC(C)C)cc2)cc1OC` (stereo not given), the inhibition in experiment [1] was -0.6%; in experiment [2], -2%; in experiment [3] it was 8.2%.
`CC(=O)C1=C(O)C(=O)N(Cc2cccnc2)C1c1ccc(C(C)C)cc1` (stereo not given): the inhibition is 3.2% in experiment [1], 4.3% in experiment [2] and 7% in experiment [3].
In the same order, the values of `CC(=O)OC(C)C[N+](C)(C)C` (stereo not given) are 0.7%, 0.6% and -5.8%.
Take `N#Cc1c2c(c(-c3ccccc3)[nH]c1=O)CCCC2`: the inhibition is -7.4% in experiment [1], -0.9% in experiment [2] and 2.3% in experiment [3].
On to `CCc1nc(N)nc(N)c1-c1ccc(Cl)cc1`, for which the inhibition in experiment [1] was 0.4%; in experiment [2], -0.6%; in experiment [3], -2.6%.
`CCNC(=O)C(Cc1ccccc1)NC(=O)OCc1ccccc1` (stereo not given): the inhibition was 0.3% in experiment [1], -1.4% in experiment [2] and 5.5% in experiment [3].
For `CN(C)c1cc(NC(=O)CN2CCOCC2)c2ccccc2n1`, the inhibition is 0% in experiment [1], -1.5% in experiment [2] and -4.6% in experiment [3].
Take `CCCCOc1ccc(C(=O)CCN2CCCCC2)cc1`: the inhibition in experiment [1] was 3.4%; in experiment [2], 1.8%; in experiment [3], -1.7%.
For the compound `COc1cc(C(=O)OCCCN(C)C)cc(OC)c1OC`, the inhibition in experiment [1] was -0.2%; in experiment [2] it was -0.5%; in experiment [3], 1.8%.
As for `COC(=O)C1=C(C)NC(C)=C(C(=O)OC)C1c1ccccc1[N+](=O)[O-]`, the values for the inhibition in experiment [1], in experiment [2] and in experiment [3] were 5.8%, 2.2% and 2%, respectively.
With `CCN1/C(=C/C=C/C=C/c2sc3ccccc3[n+]2CC)Sc2ccccc21`, the inhibition in experiment [1] is -1%; in experiment [2], 16.8%; in experiment [3] it was -36.6%.
Consider `Cc1ccc2c(c1)C(O)(CC(=O)/C=C/C=C/c1ccccc1)C(=O)N2` (stereo not given), for which the inhibition was -1.2% in experiment [1], -0.9% in experiment [2] and -8.4% in experiment [3].
As for `Cn1cc(CN2CCCC(CO)(Cc3cccc(Cl)c3)C2)cn1` (stereo not given), the inhibition is 4.8% in experiment [1], 1.3% in experiment [2] and -5.4% in experiment [3].
In the same order, the values of `COc1ccc(C=O)c(OC)c1` are -0.3%, -0.5% and 0.2%.
The like results for `Cn1c2ccccc2c2cc(/C=C(\NC(=O)c3ccccc3)C(=O)O)ccc21` were, in that order, -0.2%, 0.3% and 4.6%.
Consider `COc1cc(NC(=O)COc2ccccc2)c(OC)cc1NC(C)=O`, for which the inhibition was -2.2% in experiment [1], 1.2% in experiment [2] and -8.3% in experiment [3].
On to `CC(C)CC(NC(=O)c1cccc(Cl)c1)C(=O)O` (stereo not given), for which the inhibition in experiment [1] is -4.2%; in experiment [2], -2.6%; in experiment [3] it was 0.4%.
In the same order, the values of `COc1cc(C2NCCc3c2[nH]c2ccccc32)ccc1OC(C)C` (stereo not given) are 1.4%, -0.5% and 4.3%.
In the same order, the values of `O=C(CC1SC(=O)NC1=O)Nc1ccc(Cl)cc1` (stereo not given) are -1.9%, 0.8% and -0.5%.
For the compound `CN1CCCN=C1COC(=O)C(O)(c1ccccc1)C1CCCCC1` (stereo not given), the inhibition is -1.4% in experiment [1], -0.9% in experiment [2] and -4.7% in experiment [3].
On to `CC(=O)OCC#CCSc1nc2ccccc2n1C`, for which the inhibition is 0.7% in experiment [1], -0.6% in experiment [2] and -1.5% in experiment [3].
For `COc1ccc(C(=O)NCc2cccnc2)cc1`, the inhibition in experiment [1] is -1.8%; in experiment [2], 0%; in experiment [3], -4.9%.
The like results for `C#C[C@]1(O)CC[C@H]2[C@@H]3CCc4cc(O)ccc4[C@H]3CC[C@@]21C` were, in that order, -3.8%, -2.8% and 6.8%.
Turning to `COc1cccc(CN2C(=O)N(C(C)C)C(N(O)C(=O)NC(C)C)C2(C)C)c1OC` (stereo not given), the inhibition is -1.7% in experiment [1], -0.8% in experiment [2] and -2.1% in experiment [3].
For `COC(=O)CN1CC(=O)N(c2ccccc2)C1=S`, the inhibition was -0.8% in experiment [1], 0% in experiment [2] and -1% in experiment [3].
Consider `COc1ccc(CCNC(=S)NC(=O)/C=C/c2ccc(C)cc2)cc1OC`, for which the inhibition was 0.1% in experiment [1], -1.3% in experiment [2] and -7.3% in experiment [3].
For the compound `CCCCN1C[C@H](O)[C@@H](O)[C@H](O)[C@H]1CO`, the inhibition in experiment [1] is 1.9%; in experiment [2], -1%; in experiment [3] it was 0.7%.
